Results reported in PubChem BioAssay (Tox21).
Values joined by “and” are separate entries in the source; they are usually repeats but may differ in a detail not shown here. Equal values may be shown once. Results filed as inconclusive are left out. A structure can be active in one record and inactive in another. Active and inactive are the calls of the source. Unless noted, calls come from the whole dose curve; as a rule, active = well fitted curve in the direction sought with a large enough effect in the repeat runs; inconclusive = weak or mixed curves; inactive = no such curve, though single readings can be large; an effect the other way counts as inactive or inconclusive.

Experiments:
[1] = target: Retinoic acid receptor RXR-alpha (Homo sapiens) (UniProt P19793); test: qHTS assay to identify small molecule agonists of the RXR signaling pathway (AID 1159527; calls by dose curve; note: nearly all actives have a fitted effect of over 35% in size; note: potency is the fitted concentration of half-maximal effect)
Method in brief: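 Agonist-mode beta-lactamase reporter assay: HEK 293T RXR-alpha-UAS-bla cells treated 16 hr at 37 C with compounds, 9-cis retinoic acid as positive control. LiveBLAzer FRET substrate, 405 nm excitation, 460/530 nm emission.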

[2] = qHTS assay to identify small molecule agonists of the RXR signaling pathway - cell viability counter screen (AID 1159529); note: nearly all actives have a fitted effect of over 50% in size; note: potency is the fitted concentration of half-maximal effect
Method in brief: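 CellTiter-Glo luminescence gave viability in the wells also read for beta-lactamase. Cells (RXR-alpha-UAS-bla HEK 293T, 2% charcoal-stripped FBS medium) had 5 hr plating, then 16 hr compound exposure at 37 C; tetraoctyl ammonium bromide served as positive control.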

[3] = qHTS assay to identify small molecule antagonists of the retinoid acid receptor (RAR) signaling pathway - cell viability counter screen (AID 1159551); note: nearly all actives have a fitted effect of over 35% in size
Method in brief: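 Cytotoxicity counter screen: ATP content quantified by CellTiter-Glo luminescence in C3RL4 cells treated 6 hr at 37 C with compound and retinol (1 uM final). Cells plated at 1,000/well and cultured overnight before dosing.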

[4] = qHTS assay to identify small molecule antagonists of the retinoic acid receptor (RAR) signaling pathway (AID 1159552; note: nearly all actives have a fitted effect of over 50% in size)
Method in brief: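 Luminescent RARE reporter read-out in C3RL4 cells: 6 hr co-treatment at 37 C of test compounds with retinol at 1 uM final. Cells plated overnight beforehand; luciferase reagent incubated 30 min at room temperature before reading.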

[5] = qHTS assay to identify small molecule antagonists of the estrogen related receptor (ERR) signaling pathway from Tox21 library - cell viability counter screen (AID 1224834); note: nearly all actives have a fitted effect of over 30% in size; note: potency is the fitted concentration of half-maximal effect
Method in brief: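 CellTiter-Fluor fluorescence, read after 30 min at 37 C, measures viability of ERR cells. Cells plated at 2,000/well and incubated 6 h before pin-tool compound addition, then exposed 17.5 hours at 37 C.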

[6] = target: Luciferin 4-monooxygenase (Photinus pyralis) (UniProt P08659); test: qHTS assay to identify small molecule inhibitors of firefly luciferase (AID 1224835); note: nearly all actives have a fitted effect of over 25% in size; note: potency is the fitted concentration of half-maximal effect
Method in brief: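 Quantitative HTS format; KM concentrations of both substrates. Purified P. pyralis FLuc activity quantified from luminescence images.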

[7] = qHTS assay to identify small molecule agonists of the constitutive androstane receptor (CAR) signaling pathway - cell viability counter screen (AID 1224836); note: nearly all actives have a fitted effect of over 45% in size; note: potency is the fitted concentration of half-maximal effect
Method in brief: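 Cell viability multiplexed with the CAR agonist screen: CellTiter-Fluor fluorescence after 23 hr at 37 C. HepG2-CYP2B6-hCAR cells got compounds at 15 concentrations with PK11195 at 0.75 uM final.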

[8] = qHTS assay to identify small molecule antagonists of the constitutive androstane receptor (CAR) signaling pathway - cell viability counter screen (AID 1224837); note: nearly all actives have a fitted effect of over 45% in size; note: potency is the fitted concentration of half-maximal effect
Method in brief: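 Cytotoxicity counter-screen: CellTiter-Fluor fluorescence after 23 h compound exposure (15-point qHTS) in double-stable HepG2-CYP2B6-hCAR cells, with 50 nM CITCO added.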

[9] = target: Nuclear receptor subfamily 1 group I member 3 (Homo sapiens) (UniProt Q14994); test: qHTS assay to identify small molecule antagonists of the constitutive androstane receptor (CAR) signaling pathway (AID 1224838);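 note: HepG2 cells stably expressing hCAR with CYP2B6 luciferase reporter stimulated by CITCO; nearly all actives have a fitted effect of over 40% in size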; note: potency is the fitted concentration of half-maximal effect
Method in brief: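 Antagonism measured as luciferase signal (ONE-Glo, 30 min, room temperature) in CAR-stimulated cells: HepG2-CYP2B6-hCAR double-stable line exposed 24 hr at 37 C to compound in a 15-point series plus 50 nM CITCO.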

[10] = target: Nuclear receptor subfamily 1 group I member 3 (Homo sapiens) (UniProt Q14994); test: qHTS assay to identify small molecule agonists of the constitutive androstane receptor (CAR) signaling pathway (AID 1224839); note: nearly all actives have a fitted effect of over 15% in size; note: potency is the fitted concentration of half-maximal effect;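 for activation: HepG2 cells stably carrying human CAR and a CYP2B6 luciferase reporter; series mostly up to about 92 µM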
Method in brief: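 Luminescent ONE-Glo read-out after 24 hr, 37 C exposure of double-stable HepG2-CYP2B6-hCAR reporter cells to a 15-point compound series, in the presence of 0.75 uM PK11195 (final).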

[11] = target: Thyrotropin receptor (Homo sapiens) (UniProt P16473); test: qHTS assay to identify small molecule agonists of the thyroid stimulating hormone receptor (TSHR) signaling pathway (AID 1224843; calls by dose curve; note: nearly all actives have a fitted effect of over 45% in size)
Method in brief: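 Compounds are titrated over 15 concentrations, in triplicate, onto TSHR-HEK293 cells seeded at 800/well. Plates sit 30 min at room temperature before cAMP-d2 and anti-cAMP cryptate are added; signal is read after a further hour.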

[12] = qHTS assay to identify small molecule agonists of the hypoxia (HIF-1) signaling pathway - cell viability counter screen (AID 1224844; calls by dose curve; note: nearly all actives have a fitted effect of over 50% in size)
Method in brief: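 Cytotoxicity measured by CellTiter-Glo ATP luminescence in the wells also read for beta-lactamase signal. Cells were HRE-bla ME-180 (2,000/well, 0.5% dialyzed FBS), exposed to compounds for 17 h at 37C.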

[13] = qHTS assay to identify small molecule agonists of H2AX (AID 1224845; active = well fitted activation curve with a large enough effect in the signal ratio in the repeat runs, not every such curve was filed as active; the % refers to the signal ratio)
Method in brief: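 Wild-type CHO-K1 cells plated overnight, then exposed 3 hr at 37C to compounds at 15 concentrations (0.76% DMSO). Lysed, then HTRF anti-pH2AX(S139)-cryptate/anti-H2AX-d2 detection after 24 hr at room temperature; emissions 665 and 620 nm.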

[14] = qHTS assay to identify small molecule agonists of the hypoxia (HIF-1) signaling pathway (AID 1224846; active = well fitted activation curve with a large enough effect in the signal ratio in the repeat runs, not every such curve was filed as active; the % refers to the signal ratio)
Method in brief: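 Compounds added to ME-180 cells carrying hypoxia-response-element beta-lactamase reporter (0.5% dialyzed FBS, 5 h preplating), 17 h at 37C; agonist activity detected by CCF4-AM B/G FRET read-out.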

[15] = qHTS assay to identify small molecule agonists of the retinoic acid receptor (RAR) signaling pathway (AID 1159553)
Method in brief: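 Luminescence was measured 30 min after luciferase reagent addition at room temperature. Before that, C3RL4 reporter cells (1,000 per well, plated overnight) were treated with compound for 6 hr at 37 C and 5% CO2.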

[16] = qHTS assay to identify small molecule antagonists of the estrogen related receptor signaling pathway with the pleiotropic PPARgamma coactivator (PGC) from Tox21 10K library - cell viability counter screen (AID 1224840; active = well fitted cell-killing curve with a large enough effect in the repeat runs, not every such curve was filed as active; note: nearly all actives have a fitted effect of over 40% in size)
Method in brief: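 Counter-screen for cytotoxicity: after 17.5 h compound exposure at 37 C, CellTiter-Fluor reagent added to PGC/ERR cells for 30 min and fluorescence read. Cells were seeded at 2,000 per well 6 h before dosing.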

[17] = qHTS assay to identify small molecule antagonists of the estrogen related receptor signaling pathway with the pleiotropic PPARgamma coactivator (PGC) from Tox21 10K library (AID 1224841; call rule not given here; note: series mostly up to about 92 µM; actives are mostly falling curves and most rising ones were filed inactive; nearly all actives have a fitted effect of over 50% in size)
Method in brief: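 Luminescence (One-Glo, 30 min at room temperature) after 18 h compound treatment at 37 C of PGC/ERR reporter cells plated at 2,000 cells/well and settled 6 h beforehand.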

[18] = qHTS assay to identify small molecule agonists of the estrogen related receptor signaling pathway with the pleiotropic PPARgamma coactivator (PGC) from Tox21 10K library (AID 1224842); note: nearly all actives have a fitted effect of over 15% in size
Method in brief: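 PGC/ERR reporter cells (NTP line) were seeded 2,000 per well, rested 6 h at 37 C/5% CO2, then pin-dosed with compounds in DMSO for 18 h at 37 C; luciferase read by One-Glo luminescence after 30 min at room temperature.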

[19] = qHTS assay to identify small molecule antagonists of the estrogen related receptor (ERR) signaling pathway - cell viability counter screen (AID 1224818);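 note: series mostly up to about 46 µM; viability measured after 17.5 h of compound exposure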
Method in brief: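 Cytotoxicity counter screen: fluorescence from CellTiter-Fluor, added after 17.5 h compound exposure at 37 C and read 30 min later. ERR cell line seeded at 2,000 cells/well, preincubated 6 h before dosing.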

[20] = qHTS assay to identify small molecule antagonists of the estrogen related receptor signaling pathway with the pleiotropic PPARgamma coactivator (PGC) cell viability counter screen (AID 1224822; note: series mostly up to about 46 µM)
Method in brief: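 Viability counter-screen read by fluorescence intensity after 30 min with CellTiter-Fluor at 37 C; PGC/ERR reporter cells were exposed to compounds for 17.5 h at 37 C following a 6 h preincubation.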

Measured: Potency

Retinoic acid receptor RXR-alpha (Homo sapiens), sequence (P19793 whole entry, looked up): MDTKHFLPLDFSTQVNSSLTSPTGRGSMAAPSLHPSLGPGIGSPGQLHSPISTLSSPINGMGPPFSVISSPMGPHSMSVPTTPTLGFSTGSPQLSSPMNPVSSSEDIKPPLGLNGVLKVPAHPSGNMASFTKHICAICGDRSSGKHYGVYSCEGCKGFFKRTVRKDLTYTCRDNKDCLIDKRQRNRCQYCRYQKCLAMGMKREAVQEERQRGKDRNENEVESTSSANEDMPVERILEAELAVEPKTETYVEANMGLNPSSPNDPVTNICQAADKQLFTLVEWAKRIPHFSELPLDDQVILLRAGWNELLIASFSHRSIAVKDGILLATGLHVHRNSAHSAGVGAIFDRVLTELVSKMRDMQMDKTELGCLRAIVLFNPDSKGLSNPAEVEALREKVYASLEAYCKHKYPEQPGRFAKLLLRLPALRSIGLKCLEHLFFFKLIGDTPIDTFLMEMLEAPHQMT
Thyrotropin receptor (Homo sapiens), sequence (P16473 whole entry, looked up): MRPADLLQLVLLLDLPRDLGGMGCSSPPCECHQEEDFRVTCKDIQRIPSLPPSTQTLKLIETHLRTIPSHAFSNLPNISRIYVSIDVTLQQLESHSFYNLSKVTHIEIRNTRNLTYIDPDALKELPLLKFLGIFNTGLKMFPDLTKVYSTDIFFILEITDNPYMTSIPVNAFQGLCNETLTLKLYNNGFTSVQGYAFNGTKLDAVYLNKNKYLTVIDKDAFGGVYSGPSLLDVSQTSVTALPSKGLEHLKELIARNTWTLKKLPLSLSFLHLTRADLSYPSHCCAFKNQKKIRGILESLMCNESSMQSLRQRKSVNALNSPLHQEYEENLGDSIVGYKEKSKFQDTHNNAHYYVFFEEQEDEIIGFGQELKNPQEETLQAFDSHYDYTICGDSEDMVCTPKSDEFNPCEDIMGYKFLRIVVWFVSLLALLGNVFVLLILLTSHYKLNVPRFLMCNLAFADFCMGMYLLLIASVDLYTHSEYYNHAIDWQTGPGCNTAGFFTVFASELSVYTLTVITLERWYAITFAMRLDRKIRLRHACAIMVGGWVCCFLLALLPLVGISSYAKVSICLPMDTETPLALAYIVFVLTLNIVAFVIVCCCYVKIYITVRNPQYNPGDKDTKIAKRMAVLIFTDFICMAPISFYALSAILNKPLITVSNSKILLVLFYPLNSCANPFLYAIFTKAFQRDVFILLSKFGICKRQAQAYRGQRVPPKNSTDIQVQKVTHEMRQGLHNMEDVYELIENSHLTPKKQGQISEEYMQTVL
Nuclear receptor subfamily 1 group I member 3 (Homo sapiens), sequence (Q14994 whole entry, looked up): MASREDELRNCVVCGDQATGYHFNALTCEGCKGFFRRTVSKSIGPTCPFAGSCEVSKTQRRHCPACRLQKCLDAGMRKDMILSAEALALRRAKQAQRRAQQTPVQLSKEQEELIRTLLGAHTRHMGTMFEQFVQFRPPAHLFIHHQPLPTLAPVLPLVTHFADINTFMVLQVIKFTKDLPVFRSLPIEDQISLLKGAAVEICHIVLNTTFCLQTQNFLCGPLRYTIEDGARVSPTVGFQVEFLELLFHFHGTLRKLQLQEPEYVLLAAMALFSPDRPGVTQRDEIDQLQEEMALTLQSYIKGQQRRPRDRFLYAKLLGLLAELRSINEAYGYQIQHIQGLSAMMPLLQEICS
Luciferin 4-monooxygenase (Photinus pyralis), sequence (P08659 whole entry, looked up): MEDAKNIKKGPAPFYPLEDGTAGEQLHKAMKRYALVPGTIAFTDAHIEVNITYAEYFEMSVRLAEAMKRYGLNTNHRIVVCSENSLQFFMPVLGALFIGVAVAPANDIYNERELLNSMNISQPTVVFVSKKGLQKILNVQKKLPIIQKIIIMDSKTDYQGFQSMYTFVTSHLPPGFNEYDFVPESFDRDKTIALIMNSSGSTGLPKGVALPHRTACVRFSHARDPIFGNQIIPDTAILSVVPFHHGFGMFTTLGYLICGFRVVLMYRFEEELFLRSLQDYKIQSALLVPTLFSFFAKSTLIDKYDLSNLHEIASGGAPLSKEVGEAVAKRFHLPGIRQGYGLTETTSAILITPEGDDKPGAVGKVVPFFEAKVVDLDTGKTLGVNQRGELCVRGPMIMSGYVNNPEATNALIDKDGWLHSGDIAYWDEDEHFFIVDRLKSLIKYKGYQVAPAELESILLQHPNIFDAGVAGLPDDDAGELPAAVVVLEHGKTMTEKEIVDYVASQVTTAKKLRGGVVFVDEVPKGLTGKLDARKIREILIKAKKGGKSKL

CCCCCOC(C)=O
2.2 µM (active) and inactive: [9]
active: [1] 0.279 µM
not listed: [15] | [16] | [17] | [18] | [19] | [20]
inactive: all other assays above

O=S1(=O)CC=CC1
not listed: [9] | [10] | [17] | [18] | [19] | [20]
inactive: all other assays above

CCC(O)OC(O)CC (stereo not drawn)
not listed: [15] | [19] | [20]
inactive: all other assays above

CC(C)(N)CO
not listed: [4] | [15] | [19] | [20]
inactive: all other assays above

C[Si](O[Si](C)(C)C)O[Si](C)(C)C
not listed: [4] | [15] | [16] | [17] | [18] | [19] | [20]
inactive: all other assays above

O=C(O)c1cc(O)c(O)c(O)c1
active: [5] 61.7 µM
not listed: [6] | [13] | [15] | [17] | [18] | [19] | [20]
inactive: all other assays above

C=C(C)C(=O)Nc1ccc(Cl)c(Cl)c1
active: [10] 55 µM and 48.4 µM
not listed: [4] | [15] | [16] | [17] | [18] | [19] | [20]
inactive: all other assays above

CCCCCCCCC/C=C/CC1CC(=O)OC1=O (stereo not drawn)
active: [6] 71.3 µM
not listed: [4] | [15] | [16] | [17] | [18] | [19] | [20]
inactive: all other assays above

CN(C)CCC(c1ccc(Cl)cc1)c1ccccn1 (stereo not drawn)
48.7 µM (active) and inactive: [5]
active: [2] 55.1 µM
inactive: [1] | [3] | [19] | [20] | [7] | [16] | [11] | [12] | [13]

O=[N+]([O-])c1ccc(/C=C/c2ccc([N+](=O)[O-])cc2S(=O)(=O)O)c(S(=O)(=O)O)c1
inactive: [1] | [2] | [3] | [5] | [6] | [7] | [8] | [10] | [16] | [12] | [14]

CC(C)c1ccc(S(=O)(=O)O)cc1
not listed: [4] | [9] | [15] | [17] | [18] | [19] | [20]
inactive: all other assays above

CCc1cccc(C)c1N
not listed: [9] | [10] | [15] | [19] | [20]
inactive: all other assays above

C[C@H]1C[C@@H]2[C@H]([C@@H](O)C[C@@]3(C)[C@H]2CC[C@]3(O)C(=O)CO)[C@@]2(C)C=CC(=O)C=C12
not listed: [9] | [10] | [11] | [14] | [15] | [19] | [20]
inactive: all other assays above

Cc1cccc(O)c1
not listed: [4] | [11] | [15] | [16] | [19] | [20]
inactive: all other assays above

COc1ccc2cc([C@H](C)C(=O)O)ccc2c1
not listed: [4] | [6] | [9] | [10] | [14] | [15] | [17] | [18]
inactive: all other assays above

CC1CCC2CC1C2(C)C (stereo not drawn)
not listed: [4] | [15] | [17] | [18] | [19] | [20]
inactive: all other assays above

O=C(O)CCCCCCCCCCC(=O)O
not listed: [4] | [9] | [15] | [17] | [18] | [19] | [20]
inactive: all other assays above

Nc1ccccc1[N+](=O)[O-]
not listed: [9] | [10] | [15] | [19] | [20]
inactive: all other assays above

Nc1cc([N+](=O)[O-])ccc1O
active: [5] 48.6 µM and 30.5 µM | [7] 48.6 µM | [8] 30.6 µM
inactive and 9.72 µM (active): [1]
not listed: [4] | [13] | [15] | [16] | [19] | [20]
inactive: all other assays above
